Bioassay records deposited in PubChem by National Center for Advancing Translational Sciences (NCATS).
The list is not random: actives were taken first. Their share in the collection is about 17%.
ClpP mod: qHTS Assay for Activators of ClpP; purified B. subtilis ClpP, FRET peptide cleavage, 20 min; Potency, µM (doses to about 57.5 µM), inactives show top-dose activity change, negative = active; ATP-dependent Clp protease proteolytic subunit (Bacillus subtilis (strain 168)), P80244; AID 651965, 2013; 340,000 tested, 1.9% active; active means well fitted falling curve with a large enough effect; inconclusive means small, poorly fitted or top-dose-only effect; inactive means no such curve, though single readings can be large or run the other way; further: the source files actives as falling curves though it sought activators and does not explain the sign; nearly all actives have a fitted effect of over 65% in size
Target sequence (P80244 whole entry, looked up): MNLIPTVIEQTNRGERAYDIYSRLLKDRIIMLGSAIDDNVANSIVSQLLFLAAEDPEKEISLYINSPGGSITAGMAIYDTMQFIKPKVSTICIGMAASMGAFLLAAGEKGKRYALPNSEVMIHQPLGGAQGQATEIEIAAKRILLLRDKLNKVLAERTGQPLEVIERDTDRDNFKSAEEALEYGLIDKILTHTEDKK
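FRET quenching reversal measured ClpP activation: 10 microg/mL B. subtilis ClpP at pH 8 with the FRET-FV decapeptide, read at 430 nm after 320 nm excitation. The 20-min minus 0-min signal was scaled between DMSO/no-enzyme wells and ADEP (5.8 microM final).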
DT40 TDP1 CPT: qHTS for Inhibitors of human tyrosyl-DNA phosphodiesterase 1 (TDP1): qHTS in cells in presence of CPT. chicken DT40 Tdp1-/-;hTDP1 cells + 20 nM CPT, ATP luminescence, 48 h. Potency, µM (series often up to 46.2 µM), for the others: at the highest dose activity change, negative = growth inhibition, usual class: inhibitors. 420,000 tested, 12% active. AID 686979, 2013; further: on the % scale 0 is the no-effect control and ±100 the full control effect; nearly all actives have a fitted effect of over 55% in size
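Chicken DT40 Tdp1-/- cells stably complemented with human TDP1 were seeded at 400 cells/well in medium containing 20 nM camptothecin, exposed to pin-transferred compounds, and grown at 37 °C for at least 48 hr. Viability was read as ATP luminescence.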
TDP1 cell noCPT: qHTS for Inhibitors of human tyrosyl-DNA phosphodiesterase 1 (TDP1): qHTS in cells in absence of CPT; DT40 Tdp1-/- hTDP1 cells, no CPT, ATP luminescence, 48 h; Potency, µM (doses to about 46.2 µM), for the others: at the top dose activity change, negative = growth inhibition, hits mostly inhibitors; 420,000 tested, 15% active; further: on the % scale 0 is the no-effect control and ±100 the full control effect; nearly all actives have a fitted effect of over 55% in size
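Chicken DT40 Tdp1-/- cells complemented with human TDP1, screened without camptothecin (DMSO vehicle only), 400 cells/well. Compounds pin-transferred, cells incubated at 37 °C for at least 48 hr. Growth read as ATP-dependent luminescence (CellTiter-Glo, 30 min at RT).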
TDP1 block: qHTS Assay for Inhibitors of Tyrosyl-DNA Phosphodiesterase (TDP1); Potency, µM (titrated, usually from 130 µM), for inactives: top-dose activity change, negative = inhibition, actives largely listed as inhibitors; recombinant TDP1, AlphaScreen DNA substrate cleavage; Tyrosyl-DNA phosphodiesterase 1 (Homo sapiens), Q9NUW8; AID 485290, 2010; 350,000 tested, 0.28% active; further: on the % scale 0 is the no-effect control and ±100 the full control effect; nearly all actives have a fitted effect of over 40% in size
Target sequence (Q9NUW8 whole entry, looked up): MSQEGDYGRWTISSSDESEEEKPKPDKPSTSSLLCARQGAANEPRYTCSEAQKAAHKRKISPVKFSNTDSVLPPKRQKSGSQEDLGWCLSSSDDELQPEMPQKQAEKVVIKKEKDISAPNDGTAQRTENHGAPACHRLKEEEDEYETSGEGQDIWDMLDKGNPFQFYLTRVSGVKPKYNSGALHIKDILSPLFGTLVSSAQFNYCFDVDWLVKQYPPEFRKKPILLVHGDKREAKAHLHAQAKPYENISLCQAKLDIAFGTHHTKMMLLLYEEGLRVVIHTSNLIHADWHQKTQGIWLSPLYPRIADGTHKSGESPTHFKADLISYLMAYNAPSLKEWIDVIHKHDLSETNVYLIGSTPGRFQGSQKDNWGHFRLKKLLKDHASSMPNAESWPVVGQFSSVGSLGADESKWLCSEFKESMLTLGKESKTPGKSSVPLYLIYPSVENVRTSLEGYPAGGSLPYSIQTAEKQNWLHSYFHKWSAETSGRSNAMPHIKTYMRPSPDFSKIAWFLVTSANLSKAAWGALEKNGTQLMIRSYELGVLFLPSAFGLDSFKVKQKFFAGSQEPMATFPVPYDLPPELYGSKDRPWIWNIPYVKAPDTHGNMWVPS
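Here, a 5' biotin and 3' phosphotyrosine-FITC DNA oligonucleotide reports Tdp1 activity: intact substrate bridges AlphaScreen beads, while cleavage leaves a 3' phosphate and drops signal. All incubations at room temperature.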
Numbers without * were called inactive; ! = not active in a repeat; [ ] = another dose, or the depositor's remark. Unless noted, the call rests on the fitted dose curve; in most records, active means well fitted curve in the direction sought with a large enough effect; inconclusive means small, poorly fitted or top-dose-only effect, or another doubt; inactive means no such curve, though single readings can be large; an effect the other way counts as inactive or inconclusive. Potency means the concentration at half of the fitted maximal effect.

What do the screens show for `COc1cc(/C=c2\sc3n(c2=O)C(c2ccccc2)C(c2ccccc2)=NN=3)ccc1O` (stereo not drawn)?
ClpP mod: -1.0%; DT40 TDP1 CPT: inconclusive; TDP1 cell noCPT: 14.6µM*; TDP1 block: 9.4%

What do the screens show for `CC(=O)Nc1ccc(-c2nnc3n(Cc4ccc(C)cc4)c(=O)c4ccccc4n23)cc1`?
ClpP mod: -3.3%; DT40 TDP1 CPT: -21.2%; TDP1 cell noCPT: -20.0%; TDP1 block: 8.6%

How did Cc1ccc(C(=O)COC(=O)c2nc(Cl)ccc2Cl)cc1 do in these assays?
DT40 TDP1 CPT: 2.2%; TDP1 cell noCPT: 0.9%; TDP1 block: -7.2%

How did CCOC1=C2CN(S(=O)(=O)c3ccc(C)cc3)[C@H](c3ccccc3)C[C@@H]2N(S(=O)(=O)c2ccc(Br)cc2)[C@H](c2ccccc2)C1 do in these assays?
ClpP mod: -5.7%; DT40 TDP1 CPT: inconclusive; TDP1 cell noCPT: 11.6µM*

How did CCC(c1nc2ccccc2[nH]1)N(CCCn1ccnc1)C(=O)c1ccc(C(F)(F)F)cc1 (stereo not drawn) do in these assays?
ClpP mod: 0.3%; DT40 TDP1 CPT: inconclusive; TDP1 cell noCPT: -19.8%

How did CCCn1c2ccccc2c2cnn(CC(=O)Nc3ccccc3OC)c(=O)c21 do in these assays?
ClpP mod: inconclusive; DT40 TDP1 CPT: 23.1µM*; TDP1 cell noCPT: 14.6µM*; TDP1 block: -2.8%

How did Cc1ncc(CO)c(/C=N/NC(=O)c2cc3c(s2)CCCC3)c1O do in these assays?
ClpP mod: -23.6%; DT40 TDP1 CPT: 5.8µM*; TDP1 cell noCPT: 7.31µM*; TDP1 block: 8.2%

What do the screens show for `Cc1cn(-c2cc(NC(=O)c3ccc(C)c(NC(=O)c4cccc(-c5cn[nH]c(=O)c5)c4)c3)cc(C(F)(F)F)c2)cn1`?
ClpP mod: -5.0%; DT40 TDP1 CPT: inconclusive; TDP1 cell noCPT: inconclusive

How did O=S(=O)(c1ccc2c(c1)OCO2)N1CCN(c2nc(-c3cccs3)nc3ccccc23)CC1 do in these assays?
ClpP mod: 3.8%; DT40 TDP1 CPT: inconclusive; TDP1 cell noCPT: inconclusive; TDP1 block: 0.4%

How did COc1ccc(NC(=O)c2noc3c2CCCC3)cc1Cl do in these assays?
ClpP mod: -15.2%; DT40 TDP1 CPT: -21.8%; TDP1 cell noCPT: -0.8%; TDP1 block: -1.1%

Results for COc1cc(/C=C2/SC(=S)N(CCC(=O)N3CCN(C)CC3)C2=O)cc(OC)c1OC ?
ClpP mod: 1.0%; DT40 TDP1 CPT: inconclusive; TDP1 cell noCPT: 23.1µM*

What do the screens show for `C#CCNC(=O)C[C@@H]1C[C@@]2(C(=O)OC)CC(C)(C)CC=C2N(Cc2ccccc2)C1=O`?
ClpP mod: 1.2%; DT40 TDP1 CPT: inconclusive; TDP1 cell noCPT: inconclusive

What do the screens show for `Cc1ccc2[nH]c3c(N4CCN(Cc5ccccc5)CC4)ncnc3c2c1`?
ClpP mod: inconclusive; DT40 TDP1 CPT: 13µM*; TDP1 cell noCPT: 9.2µM*; TDP1 block: 7.1%

Results for Cc1ccc(NC(=O)N2CCN(c3nnc(C)c4c(C)n(-c5ccc(Cl)cc5)nc34)CC2)c(C)c1 ?
ClpP mod: -2.9%; DT40 TDP1 CPT: 1.4%; TDP1 cell noCPT: -16.8%; TDP1 block: 0.6%

Results for O=C(NCc1ccco1)c1ccc(COCC(F)(F)F)cc1 ?
ClpP mod: -0.1%; DT40 TDP1 CPT: -8.1%; TDP1 cell noCPT: -13.7%; TDP1 block: 2.3%

Results for COc1ccc2nc(NC(=O)C3CCCN(S(=O)(=O)c4cccs4)C3)sc2c1 (stereo not drawn) ?
ClpP mod: 0.9%; DT40 TDP1 CPT: inconclusive; TDP1 cell noCPT: 18.4µM*; TDP1 block: 9.1%

What do the screens show for `CC1CCCN(C(=O)CCc2ccccc2)C1` (stereo not drawn)?
ClpP mod: 0.6%; DT40 TDP1 CPT: 7.8%; TDP1 cell noCPT: -6.9%; TDP1 block: -2.2%

What do the screens show for `COCc1c(C(=O)N2CCN(C3CCCC3)CC2)cnn1-c1ncc2c(n1)-c1ccccc1CCC2`?
DT40 TDP1 CPT: 8.4%[9.04 µM]; TDP1 cell noCPT: -28.3%

What do the screens show for `COC(=O)C1=C(Nc2ccc(C)cc2)C=C(C)C(C(=O)OC)C1c1ccc(OC)cc1` (stereo not drawn)?
ClpP mod: -7.3%; DT40 TDP1 CPT: 16.4µM*; TDP1 cell noCPT: 25.9µM*; TDP1 block: -2.2%

How did COc1ccc(C(=O)CCC(=O)Nc2cccnc2)cc1OC do in these assays?
DT40 TDP1 CPT: 2.8%; TDP1 cell noCPT: -1.0%; TDP1 block: 5.3%

Results for CCOc1ccc(CNC(=O)c2cnc(SC)nc2CC)cc1 ?
ClpP mod: -1.3%; DT40 TDP1 CPT: 10.3%; TDP1 cell noCPT: -2.4%; TDP1 block: 5.7%

How did COC(=O)c1cc(NC(=O)Cc2ccc(OC)c(OC)c2)cc(C(=O)OC)c1 do in these assays?
ClpP mod: -7.2%; DT40 TDP1 CPT: inconclusive; TDP1 cell noCPT: inconclusive; TDP1 block: 4.0%

Results for Cc1cc(C)n(-c2nc(C)c(C)c(=O)n2CC(=O)Nc2cccc([N+](=O)[O-])c2)n1 ?
ClpP mod: 3.1%; DT40 TDP1 CPT: inconclusive; TDP1 cell noCPT: 16.4µM*; TDP1 block: 2.6%

What do the screens show for `CCN(Cc1ccccc1)S(=O)(=O)c1ccc(OC)cc1`?
ClpP mod: 0.0%; DT40 TDP1 CPT: inconclusive; TDP1 cell noCPT: 16.4µM*

What do the screens show for `O=C(NCc1ccccc1Cl)C(=O)NCC(c1cccs1)S(=O)(=O)c1ccccc1` (stereo not drawn)?
ClpP mod: -0.8%; DT40 TDP1 CPT: 14.6µM*; TDP1 cell noCPT: 18.4µM*; TDP1 block: 0.0%

How did COc1cccc(-c2nnc3sc(-c4ccccn4)nn23)c1 do in these assays?
ClpP mod: -4.2%; DT40 TDP1 CPT: inconclusive; TDP1 cell noCPT: 23.1µM*; TDP1 block: 4.2%

How did COCCNC(=O)CSc1nc(-c2ccccc2)[nH]c1-c1ccc(OC)cc1 do in these assays?
ClpP mod: -29.1%; DT40 TDP1 CPT: -22.4%; TDP1 cell noCPT: inconclusive; TDP1 block: 2.1%[12.3 µM]

How did CCOC(=O)[C@]12CCC=C1N(Cc1cccc3ccccc13)C(=O)[C@H](CC(=O)NCC1CCCCC1)C2 do in these assays?
ClpP mod: -7.9%; DT40 TDP1 CPT: 23.1µM*; TDP1 cell noCPT: 20.6µM*

Results for COCCCNC(=O)CC1C[C@H](C(=O)N2CCOCC2)[C@@]2(C)c3[nH]c4ccccc4c3CCN2C1=O (stereo partly drawn) ?
ClpP mod: -3.1%; DT40 TDP1 CPT: 12.0%; TDP1 cell noCPT: -0.1%; TDP1 block: 0.0%

Results for CCOC(=O)C1CCC(CN(Cc2ccc(OC)cc2)S(=O)(=O)c2ccc(F)c(C(=O)Nc3cc(Cl)ccc3OC)c2)CC1 (stereo not drawn) ?
ClpP mod: -9.3%; DT40 TDP1 CPT: -11.1%; TDP1 cell noCPT: -16.5%; TDP1 block: 7.8%

How did COc1ccc(NC(=O)Cn2c(=O)ccc3cc(S(=O)(=O)N4CCCC4)ccc32)cc1Cl do in these assays?
ClpP mod: -3.7%; DT40 TDP1 CPT: 16.4µM*; TDP1 cell noCPT: 13µM*; TDP1 block: 3.3%

Results for C=CCN=C1N[C@@H](c2ccc(Br)cc2)C(C(=O)OC)=C(C)N1Cc1ccccc1 ?
ClpP mod: 1.0%; DT40 TDP1 CPT: 12.6µM*; TDP1 cell noCPT: inconclusive
